Each structure is given as a SMILES string. The source made the active and inactive calls.

The nature of this experiment: plasmodial surface anion channel blockers, osmotic lysis – cell-based, P. falciparum Indochina, OD700, 1 h, primary screen (AID 1154). The note with it: P. falciparum Indochina infected RBC osmotic lysis, higher = more signal, called active from +8 up or from −8 down.
On to `CC1CC/C=C\[C@H]2OC34C=CCN(C(C)C)C(=O)[C@H]3N(CCO)C(=O)[C@@H]4C2C(=O)O1` (stereo not given in full), for which the z-score was 0.158 (inactive).
On to `C=C(/C(=C/C[C@H](OC(=O)c1ccncc1)c1ccc(CO)o1)c1cnc2ccccc2c1)C(C)C`, for which the z-score is 6.75 (inactive).
The result for `Cc1ccc(F)cc1S(=O)(=O)N[C@@H]1CCN(Cc2ccc(Br)cc2)C1` reads 2.63 (inactive); that for `CN1C2C=C(CCCO)C(C3C(=O)N(C(N)=O)C(=O)C32)C1C1CC1` (stereo not given), -0.234 (inactive).
On to `Cc1ccc(S[C@]2(C(=O)O)CC(=O)N(C3CCCCC3)[C@@H]2c2ccc(CO)cc2I)cc1`, for which the z-score is 9.32 (active).
With `COCCOC(=O)N1C(=O)[C@@]2(c3cc(C#CC4(O)CCCCCC4)ccc31)[C@H](C(=O)N1CCc3cc(OC)c(OC)cc3C1)[C@H]1C(=O)O[C@H](c3ccccc3)[C@H](c3ccccc3)N1[C@@H]2c1ccc(OCCO)cc1`, the z-score is 7.39 (inactive).
On to `COC(=O)[C@@]1(Cc2ccc(OC)cc2)[C@H]2c3cc(C(=O)N4CCCC4)n(CCc4c[nH]c5ccc(O)cc45)c3C[C@H]2CN1C(=O)c1ccccc1`, for which the z-score was 8.22 (active).
Regarding `CN(C)C(=O)[C@]1(CCC(=O)OC(C)(C)C)N=C(c2ccc(OCCCO)cc2)O[C@@H]1c1ccccc1CN=[N+]=[N-]`, the z-score was 29.8 (active).
On to `CCOC(=O)C1=CC[C@@H](c2ccccc2)N(S(=O)(=O)c2ccc(C)cc2)[C@H]1c1ccccc1`, for which the z-score was 1.97 (inactive).
Take `NC(=O)[C@H]1[C@@H]2C(=O)O[C@@H](c3ccccc3)[C@@H](c3ccccc3)N2[C@@H](c2ccc(OCCO)cc2)[C@]12C(=O)Nc1ccc(C#CCCO)cc12`: the z-score is 6.95 (inactive).

Source of the values: PubChem BioAssay.
